D1 antagonist = antagonists of human D1 dopamine receptor | P21728 | HEK293 TREx D1 cells, calcium flux, dopamine EC80; stronger effect = lower value | activity change, negative = inhibition, % at 10 µM | 360,000 tested, 3.2% active | AID 504652; in the data active means activity change below about -30%
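Compound effects on dopamine-evoked calcium signalling were measured in tetracycline-induced HEK293 Trex D1 cells. Dopamine at EC80 followed a 180 s compound pre-read, and fluorescence was tracked kinetically for 180 s more.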
D3 antag = antagonists of human D3 dopamine receptor; P35462; D3R cells, DiscoveRx beta-arrestin luminescence, antagonist mode; stronger effect = lower value; max response, negative = inhibition, %; 360,000 tested, 2.5% active; in the data active means max response below about -50%; inconclusive means no clear call, values can overlap the other calls
Target sequence (P35462 whole entry, looked up): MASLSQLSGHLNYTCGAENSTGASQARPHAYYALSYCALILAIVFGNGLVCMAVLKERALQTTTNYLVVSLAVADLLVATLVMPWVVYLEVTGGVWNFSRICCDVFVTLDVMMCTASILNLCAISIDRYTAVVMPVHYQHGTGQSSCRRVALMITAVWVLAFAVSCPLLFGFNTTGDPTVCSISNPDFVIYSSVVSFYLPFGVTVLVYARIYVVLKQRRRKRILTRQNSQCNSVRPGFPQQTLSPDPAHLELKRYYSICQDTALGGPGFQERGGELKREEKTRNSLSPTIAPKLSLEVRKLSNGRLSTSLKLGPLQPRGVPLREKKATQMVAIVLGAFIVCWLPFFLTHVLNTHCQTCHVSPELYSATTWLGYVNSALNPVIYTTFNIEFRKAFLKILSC
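Cells expressing the human receptor were seeded at 1500 cells/well, incubated overnight at 37 degrees C in 5% CO2, then exposed to library compounds with dopamine controls for 90 minutes at 37 degrees C before luminescent detection.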
D3 ag = agonists of human D3 dopamine receptor; max activation, %; 410,000 tested, 0.58% active; D3R DiscoveRx beta-arrestin cells, luminescence, 90 min; in the data active means max activation above about 30%
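Cells at 1500/well, incubated overnight, then treated with pinned compounds (dopamine as control) for 90 min at 37 degrees C. DiscoveRx reagent added for 30 - 60 minutes at room temperature; luminescence read.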
D1 agonist = human D1 receptor agonism | P21728 | HEK293 T-REx D1 cells, calcium flux, agonist mode | activation, % at 2 µM | 360,000 tested, 1% active | AID 504660; in the data active means activation above about 30%
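Tetracycline-induced HEK293 TREx D1 cells, force-coupled to calcium signalling, were dye-loaded with a no-wash calcium kit. Compound was pin-added after a 10 s baseline. Fluorescence was read kinetically at 1 cycle/s for 180 s, with calcium rises flagged as agonism.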
D1 PAM = human D1 dopamine receptor positive modulation. potentiation, % at 10 µM. P21728. HEK293 TREx D1 cells, calcium flux, dopamine EC20 potentiation. 360,000 tested, 0.036% active. AID 504651; in the data active means potentiation above about 30%
Numbers stand for hits; - = inactive; ? = inconclusive; . = not tested or not shown; ! = not active in a repeat. An excerpt weighted towards active compounds, which were near 6.1% of everything screened.

SMILES	D1 antagonist	D3 antag	D3 ag	D1 agonist	D1 PAM
Cc1c(/C=N/n2cnnc2)c2ccccc2n1CCOc1ccc(Cl)cc1	-	-	-	-	-
CCOc1cc(/C=N/Nc2nncc(-c3ccccc3)n2)ccc1O	-	-	-	-	-
COc1cc(NC(=O)CCCOc2cc(=O)n(C)c3ccccc23)cc(OC)c1OC	-	.	-	-	-
Cc1ccccc1C(=O)Nc1ccc2nc(SCC(=O)N3CCc4ccccc43)sc2c1	-	.	-	-	-
O=S(=O)(c1ccc2nc(Cl)c(Cl)nc2c1)N1CCN(S(=O)(=O)c2c(F)cccc2F)CC1	-	.	.	-	-
CCCCCSc1nc2sc3c(c2c(=O)n1-c1ccccc1)CCN(C(C)=O)C3	-	.	-	-	-
O=C(NCc1ccccc1Cl)c1ccc(CSCc2ccccc2Cl)o1	-	.	-	-	-
Oc1ccc(N=Nc2ccc3c(c2)OCCO3)c2cccnc12	-	?	-	-	-
CCN(C(=O)Cn1cnc2onc(-c3ccc(F)cc3)c2c1=O)c1cc(C)ccc1C	-	.	-	-	-
CCOc1ccc(CCNc2ncnc3onc(C)c23)cc1OCC	-	.	-	-	-
CCOC(=O)c1ccc(-n2c(CCC(=O)O)ccc2-c2ccc(Br)cc2)cc1	-31	.	-	-	-
COc1ccc(OC)c(NC(=O)C2CCCN(S(=O)(=O)c3ccc4[nH]c(=O)ccc4c3)C2)c1 (configuration not stated)	-	.	-	-	-
O=C(O)c1ccc2c(c1Nc1ccccc1)C(=O)c1ccccc1C2=O	-	-56	-	-	-
COc1ccc(N2C(=O)C(CC(=O)Nc3ccccc3)N(CCC3=CCCCC3)C2=O)cc1 (configuration not stated)	-	.	-	-	-
COC(=O)c1ccc(OC(=O)CN2C(=O)c3ccccc3C2=O)cc1	-34	-	-	-	-
O=C(Nc1ccc(Cl)cc1)Nc1csc([N+](=O)[O-])c1	-45	-	-	-	-
CCOc1ccc(C2C(C#N)=C(N)SC(N)=C2C#N)cc1OC	-	.	.	40	-
Cc1cc(C)nc(NS(=O)(=O)c2ccc(NC(=O)C3COc4ccccc4O3)cc2)n1 (configuration not stated)	-60	-	-	-	-
CCOc1ccc(-c2cc(CCCC(=O)NCCc3ccc(OCC)c(OCC)c3)no2)cc1	-33	.	-	-	-
CC(=O)Nc1ccc(C(=O)CSc2nnc3cc(C)c4ccccc4n23)cc1	-	.	-	-	-
O=C(COc1ccccc1Cl)N(Cc1ccco1)Cc1ccco1	-	.	-	-	-
O=C(CN1CCN(C2CCCCC2)CC1)Nc1ccc(Br)cc1	-	-53	-	-	-
CC1(C)NC(=O)N(CCOc2ccc([N+](=O)[O-])cc2)C1=O	.	-	-	-	-
O=S(=O)(NCc1ccc(F)cc1)c1ccc(Br)cc1Br	-32.2	-	-	-	-
COc1ccc(C(C)=O)cc1CSc1ccc(S(=O)(=O)N2CCCCC2)cn1	-44	-	-	-	-
SMILES	D1 antagonist	D3 antag	D3 ag	D1 agonist	D1 PAM
Cc1ccccc1OCCCN1CCCC1	.	-60	-	.	.
O=S(=O)(c1ccccc1)c1nnn2c1nc(NCc1cccs1)c1sccc12	-	.	-	-	-
CN(Cc1cccs1)C(=O)/C=C/c1ccccc1[N+](=O)[O-]	-41.1	-	-	-	-
CCCCc1ccc(S(=O)(=O)NCCc2ccncc2)cc1	-45	-	-	-	-
CCc1ccc(NCc2cc3cc(OC)c(OC)cc3n(CC(=O)Nc3cc(C)ccc3C)c2=O)cc1	-	.	-	-	-
COC(=O)c1scc(-c2ccc(C)cc2)c1S(=O)(=O)Nc1ccc(NC(C)=O)cc1	-	.	-	-	-
CC(=O)N1N=C(c2ccc(C)cc2)OC1c1cccnc1 (configuration not stated)	-32	-	-	-	-
CCOc1ccc(NC2=C(Cl)C(=O)N(Cc3ccccc3)C2=O)cc1	-30	-	-	-	-
CCOc1ccccc1C(=O)N1CCN(c2cccc(Cl)c2)CC1	-	-	-	-	-
CC1(C)C2CC=C(/C=N/NC(=O)c3ccc(O)cc3)C1C2 (configuration not stated)	-32	-	-	-	-
Cc1cc(C)cc(OCC(=O)N/N=C/c2ccc([N+](=O)[O-])o2)c1	-37.8	-	-	-	-
CCOC(=O)Cc1nnc(NC(=O)CSc2ccc(Cl)cc2)s1	-32	-53	-	-	-
O=C(c1ccco1)N1N=C(c2ccc(Cl)cc2)CC1(O)C(F)(F)F (configuration not stated)	-	-	-	-	-
Cc1ccc(-c2nc(N/N=C/c3ccccc3[N+](=O)[O-])c3ccccc3n2)cc1	-	-	45	-	-
Cc1ccccc1CN(C)C(=O)COC(=O)CSc1ccc([N+](=O)[O-])cc1	-33	-	-	-	-
COc1cccc(C(=O)Nc2cccc(-c3nc4ncccn4c3C)c2)c1	-	.	-	-	-
COc1ccc(-n2c(=O)c3c4c(sc3n(Cc3ccc(C)cc3C)c2=O)CCC4)c(OC)c1	-	.	-	-	-
COc1cc(/C=C(\C#N)C(=O)c2ccc(O)c(O)c2)cc(I)c1O	-	-	39.8	37.8	-
CCN(CC)CCNC(=O)CCc1c(C)nc2c(c(C)nn2-c2ccc(C)cc2)c1C	-	-50	-	-	-
Cc1ccc(C)c(C(C)NC(=S)NC2CCCCC2)c1 (configuration not stated)	-	-	-	-	-
CC(C)c1ccc(/C=C2\Oc3c(ccc(O)c3CN3CCN(C)CC3)C2=O)cc1	-	-	-	68.3	-
CCOc1ccc(C2=NNC(c3cccs3)=Nc3ccc(OC)cc32)cc1	-38	-	-	-	-
COc1ccc(NC(=O)Nc2sc3nc4n(c(=O)c3c2C)CCC(C)CC4)cc1OC (configuration not stated)	-	.	-	-	-
CCn1c(C)nc2cc(-c3nnc(-c4c(-c5ccccc5)noc4C)o3)ccc21	-	-	41	-	-
COc1ccc(N=C2NC(=O)C(CC(=O)NCCc3ccc(OC)c(OC)c3)S2)cc1 (configuration not stated)	-38	-	-	-	-
Nc1c(C(=O)CSc2nccn2-c2cccc(F)c2)c(=O)[nH]c(=O)n1C1CC1	-31	-	-	-	-
COc1ccc(N=Cc2oc3ccc4ccccc4c3c2O)cc1	-	-	-	78	-
CCCCSc1nnc2c(n1)OC(c1ccc(C)s1)Nc1ccccc1-2 (configuration not stated)	-	.	-	-	-
O=C(Cn1cc(C(F)(F)F)ccc1=O)Nc1ccccc1	-	-	-	-	-
COc1ccc(CNC[C@H]2O[C@@H](n3ccc(=O)[nH]c3=O)[C@H](O)[C@@H]2O)cc1OC	.	-59	-	.	.
